From PubChem BioAssay (NCATS)
Records with an inconclusive call do not appear. Active and inactive are the calls of the source. Calls come from the whole dose curve; as a rule, active = well fitted curve in the direction sought with a large enough effect; inconclusive = small, poorly fitted or top-dose-only effect, or another doubt; inactive = no such curve, though single readings can be large; an effect the other way counts as inactive or inconclusive.

Columns and labels:
[1] = Cell Viability - LYMP2-005 (AID 967); note: series mostly up to about 92 µM
Summary of the method: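 qHTS viability screen in LYMP2-005 cells: 24 h at 37 C with compound, ATP luminescence via CellTiter-Glo, AC50 from Hill curves.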

[2] = Cell Viability - LYMP2-009 (AID 968); note: series mostly up to about 92 µM; nearly all actives have a fitted effect of over 55% in size
[3] = Cell Viability - LYMP2-011 (AID 969); note: nearly all actives have a fitted effect of over 60% in size
Summary of the method: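 2500 cells/well, 5 hr 37 C; compound added, 24 hr 37 C; CellTiter-Glo 30 min RT; luminescence. qHTS concentration-response, Hill-equation AC50. Tetraoctylammonium bromide positive control.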

[4] = Cell Viability - LYMP2-013 (AID 970); note: series mostly up to about 92 µM; nearly all actives have a fitted effect of over 55% in size
Summary of the method: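 qHTS; 2500 lymphoblastoid cells/well; 5 hr 37 C settle; cpd 24 hr 37 C; CellTiter-Glo, 30 min RT; luminescence. AC50 = Hill fit.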

[5] = Cell Viability - LYMP2-015 (AID 971); note: nearly all actives have a fitted effect of over 55% in size
Summary of the method: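 Luminescent ATP read-out (CellTiter-Glo) served as the viability measure after lymphoblastoid cells were exposed to compounds for 24 hours at 37 C. Concentration-response data were fitted with the Hill equation to give AC50.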

[6] = Cell Viability - LYMP2-017 (AID 972); note: series mostly up to about 92 µM; nearly all actives have a fitted effect of over 55% in size
Summary of the method: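 2500 cells/well, 5 h 37 C; cpd 24 h 37 C in complete medium; CellTiter-Glo, 30 min RT; luminescence (ATP). AC50 via Hill fit, qHTS.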

[7] = Cell Viability - LYMP2-019 (AID 973); note: nearly all actives have a fitted effect of over 55% in size
Summary of the method: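 Luminescent ATP read-out (CellTiter-Glo, 30 min room temperature) served as the viability measure after 24 hr treatment of lymphoblastoid cells at 37 C. Concentration-response data were fitted to the Hill equation for AC50.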

[8] = Cell Viability - LYMP2-021 (AID 974)
Summary of the method: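 Plate 2500 lymphoblastoid cells per well and incubate 5 hr at 37 C. Add compounds over a concentration range and incubate 24 hr at 37 C. Add CellTiter-Glo, wait 30 min at room temperature, read luminescence.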

[9] = Cell Viability - LYMP2-023 (AID 975)
Summary of the method: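 2500 cells/well, 5 hr 37 C; cpd 24 hr 37 C; CellTiter-Glo, 30 min RT; luminescence. qHTS conc-response, Hill fit -> AC50. Pos ctrl tetraoctylammonium bromide.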

[10] = Cell Viability - LYMP2-025 (AID 976); note: series mostly up to about 92 µM
Summary of the method: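 Seed 2500 LYMP2-025 cells/well; 5 hr at 37 C; add compound; 24 hr at 37 C; add CellTiter-Glo; 30 min RT; read luminescence. AC50 from Hill-modelled concentration-response.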

[11] = Cell Viability - LYMP2-002 (AID 977); note: series mostly up to about 92 µM
Summary of the method: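 Luminescent ATP readout (CellTiter-Glo, 30 min room temperature) after 24 h compound exposure at 37 C of a human lymphoblastoid line, 2500 cells/well. AC50 values derived by standard Hill fitting of qHTS concentration-response data.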

[12] = Cell Viability - LYMP2-006 (AID 978); note: series mostly up to about 92 µM; nearly all actives have a fitted effect of over 60% in size
Summary of the method: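 Concentration-dependent loss of intracellular ATP in a human lymphoblastoid line after 24 hr treatment at 37 C was measured by CellTiter-Glo luminescence, with AC50 values obtained from standard Hill-equation modelling.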

[13] = Cell Viability - LYMP2-007 (AID 979);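 note: cells exposed to compound for 24 h before reading; nearly all actives have a fitted effect of over 60% in size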
Summary of the method: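 Luminescent ATP signal (CellTiter-Glo) serves as the viability read-out after 24 hr compound treatment of lymphoblastoid cells in complete medium at 37 C. Concentration-response data were fitted to the Hill equation to give AC50 values.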

[14] = Cell Viability - LYMP2-008 (AID 980); note: nearly all actives have a fitted effect of over 60% in size
Summary of the method: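 qHTS, human lymphoblastoid line, 2500 cells/well; 5 hr preincubation, 24 hr compound, 37 C. CellTiter-Glo ATP luminescence. AC50 via Hill equation. Tetraoctylammonium bromide positive control.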

[15] = Cell Viability - LYMP2-010 (AID 981); note: nearly all actives have a fitted effect of over 55% in size
Summary of the method: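 Luminescent ATP signal (CellTiter-Glo) served as the viability read-out. Cells of the human lymphoblastoid line were treated with compound over a concentration range for 24 hours at 37 C, and AC50 values came from Hill-equation modeling.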

[16] = Cell Viability - LYMP2-012 (AID 982)
[17] = Cell Viability - LYMP2-014 (AID 983); note: series mostly up to about 92 µM; nearly all actives have a fitted effect of over 50% in size
Summary of the method: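 Luminescent ATP signal (CellTiter-Glo, 30 min at room temperature) serves as the viability read-out after 24 hr compound exposure at 37 C. Cells were seeded at 2500 per well and settled 5 hr beforehand.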

[18] = Cell Viability - LYMP2-016 (AID 984); note: nearly all actives have a fitted effect of over 55% in size
Summary of the method: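 Acute toxicity in a Coriell human lymphoblastoid line is scored as loss of intracellular ATP over 24 h of treatment in complete medium. CellTiter-Glo signal is fitted across concentrations with the Hill equation to give AC50.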

[19] = Cell Viability - LYMP2-018 (AID 985); note: nearly all actives have a fitted effect of over 50% in size
Summary of the method: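 Luminescent ATP signal (CellTiter-Glo, read after 30 min at room temperature) reports viable cells after 24 hr compound treatment at 37 C. Concentration-response data were fitted to the standard Hill equation for AC50.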

[20] = Cell Viability - LYMP2-004 (AID 966); note: nearly all actives have a fitted effect of over 65% in size
Summary of the method: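 Cells seeded 2500/well, rested 5 hr at 37 C, dosed across a concentration series, incubated 24 hr at 37 C, then CellTiter-Glo added for 30 min at room temperature and luminescence read. Hill fitting gave AC50.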

Measured: Potency

CCCCCCCCCCCCC1CO1 (stereo not drawn)
not listed: [20]
inactive: all other assays above

CCCCCCCN
not listed: [1] | [10] | [11] | [16]
inactive: all other assays above

COc1ccc(N)c(OC)c1
not listed: [16] | [20]
inactive: all other assays above

CCCCC(C=O)CC (stereo not drawn)
not listed: [1] | [11] | [16]
inactive: all other assays above

CCN(CC)c1cccc(O)c1
not listed: [1] | [6] | [15]
inactive: all other assays above

CC(C)CO
not listed: [11] | [20]
inactive: all other assays above

CNC(=O)c1ccccc1
not listed: [15] | [20]
inactive: all other assays above

CC(=O)OCCC(C)C
not listed: [1] | [8] | [13]
inactive: all other assays above

Nc1c(Cl)cc(Cl)cc1Cl
not listed: [10] | [20]
inactive: all other assays above

c1ccsc1
not listed: [20]
inactive: all other assays above

O=C(O)CNC(=O)c1ccc(CO)o1
not listed: [1] | [8] | [16]
inactive: all other assays above

CC(CCl)OC(C)CCl (stereo not drawn)
not listed: [20]
inactive: all other assays above

[O-]/[N+](=N\O)c1ccccc1
not listed: [1] | [11] | [13] | [16]
inactive: all other assays above

CCCCC(=O)N(C)C
not listed: [1] | [11] | [14]
inactive: all other assays above

Cc1ccc(C)cc1
not listed: [11] | [20]
inactive: all other assays above

Clc1ccccn1
not listed: [1] | [8] | [9] | [11]
inactive: all other assays above

Cc1ccc(N(C)C)cc1
not listed: [1] | [10]
inactive: all other assays above
